Measured values published in PubChem BioAssay AID1814 (Broad Institute, 2009).
Among all 300,000 compounds or so, about 22,000 (7.3%) were called active. About 2% were inconclusive and are not listed. Cut-off read from the data, not from the text of the source: active = activity score below about -60%; inconclusive = mostly about -28% to -61%; inactive = positive scores. This excerpt belongs to a sample that is enriched for actives.

Test: Activators via SNCA 5'UTR binding, MLPCN (AID 1814)
Conditions: alpha-synuclein 5'UTR reporter, activators screen; active compounds read low; tested at 7.5 µM

Activity score, active:
CC(C)c1cc(C(N)=O)c(NC(=O)c2cccc(COc3ccc(Br)cc3)c2)s1 -194%, CCCC(=O)N=c1sc2cccc(F)c2n1C -76.7%, CCN1CCN(c2ccc(NC(=O)c3cnccn3)cc2)CC1 -97.4%, O=C(NCCSc1ccccc1)c1ccco1 -162%, O=C(NC(=S)Nc1cccc(-c2ccc(CO)o2)c1)c1cccs1 -80.9%, Cc1ccc(-c2nc3ccccc3[nH]2)cc1N -122%, O=C(CC1CCCCC1)NCc1ccccc1 -86.3%, Cc1nnc(NC(=O)/C=C/c2ccco2)s1 -101%, C1=C(CCNc2ncnc3c2cnn3-c2ccccc2)CCCC1 -141%, CC(C)CC(=O)N/C(N)=N/c1nc2ccccc2s1 -93.4%, C=C(C)CSc1nc(N)c2c3c(sc2n1)CCC3 -152%, O=C1Oc2ccccc2C(=O)/C1=C/c1ccccc1O -96.6%, CC(=O)Nc1ccc(C(=O)/C=C/c2ccc[nH]2)cc1 -142%, OCCCN1c2ccccc2Nc2nnc(-c3ccccc3)cc21 -189%, O=C(COc1ccc2oc3c(c2c1)CCCC3)Nc1ccccn1 -131%, Cc1noc(C)c1/C=N/Nc1ccc2ccccc2n1 -146%, O=C(Nc1ccccc1)c1ccc(NC(=O)c2cccs2)cc1 -107%, Cc1ccc(-c2nn(-c3cccc(F)c3)cc2CNCCc2ccncc2)o1 -74%, CC(C)Sc1ncnc2c1cnn2-c1ccccc1 -82.1%, Cc1cccc(C(=O)Nc2ccc(Oc3cnccn3)cc2)c1 -86.6%, CC(C)(C)c1ccc(OC2=CS(=O)(=O)c3ccccc32)cc1 -110%, O=C1/C(=C\Nc2ccccc2)CCN1c1ncccn1 -99.5%, CCCOC1CCCN(C(=O)c2cc(COc3cncc(Cl)c3)on2)C1 (stereo not drawn) -219%, N#Cc1nc(Cc2ccccc2)oc1NCCc1ccccc1 -147%, Cc1c(C(=O)N2CCCc3ccccc32)oc2ccccc12 -96.2%, CCOC(=O)c1cnc(Nc2nc3ccccc3o2)nc1CSC(=S)N1CCCCC1 -133%, COc1ccc(OCc2ccc(-c3nc4ccccc4c(=O)n3N)o2)cc1 -143%, CC(=O)Nc1ccc(-c2nc3ccccc3o2)cc1 -91.4%, Cn1c(SCc2nc3ccccc3s2)nnc1-c1ccc2c(c1)OCO2 -72.1%, CC(=O)Nc1ccc(Nc2c([N+](=O)[O-])cc(S(C)(=O)=O)cc2[N+](=O)[O-])cc1 -75.2%, c1cnc(Nc2nc(-c3ccc4ccccc4c3)cs2)nc1 -125%, O=C(Nc1ccccc1Cl)c1ccc2nsnc2c1 -133%, C=CCN(CC=C)S(=O)(=O)c1ccc(C(=O)Nc2sc3c(c2C(N)=O)CCCCC3)cc1 -70.1%, O=C(Nc1ccc(N2CCOCC2)cc1)c1ccc2c(c1)OCO2 -121%, CCc1ccc(Oc2coc3cc(OC(=O)c4cc5ccccc5oc4=O)ccc3c2=O)cc1 -67%, Cc1cc(/C=N/NC(=O)c2cccnc2)c(C)n1CC(C)C -116%, N#C/C=C1\Sc2ccccc2C(=O)N1CC(=O)N1CCN(S(=O)(=O)c2ccccc2)CC1 -152%, Cc1ccc(C(=O)Cc2nnc(C)s2)cc1 -98.4%, Cc1ccc(-c2nc(COC(=O)c3c(C)noc3C)cs2)cc1 -170%, N#Cc1ccc(C2N=C(c3ccccc3)NO2)cc1 (stereo not drawn) -107%, Cn1cc([N+](=O)[O-])c(C(=O)Nc2ccc3c(c2)OCCO3)n1 -65.9%, Nc1ccc(C(=O)Nc2ccccc2N)cc1 -714%, COc1ccc2c(c1)CCc1c(C(=O)N3CCCC3)noc1-2 -103%, Cc1ccc(NC(=O)Nc2nnc(-c3ccncc3)s2)cc1 -68%, CC(C)n1c(=O)[nH]c2cc(C(=O)Nc3ccccc3)ccc21 -119%, CC(C)c1ccc(NC(=O)NC2CCCCC2)cc1 -244%, CC1C/C(=N/NC(=O)c2cccs2)CC(C)(C)C1 (stereo not drawn) -101%, O=C(CSc1ccc(-c2ccc(-n3cccn3)cc2)nn1)Nc1ccc([N+](=O)[O-])cc1 -99.7%, C=C(C)CSc1nnc(-c2ccc(C)cc2)n1N -99.6%, O=C(CC1CCCCC1)NCc1ccc(F)cc1 -72.4%, O=C(NCCc1ccccc1)Oc1ccc(Cl)cc1 -107%, Fc1ccc2nc(Nc3nc4c(s3)CCCC4)sc2c1 -206%, NC(=S)N/N=C/c1coc2cc(Cl)ccc2c1=O -88.7%, COc1ccc(NC(=O)CSc2nc(SC)ns2)c(OC)c1 -118%, Cc1ccsc1/C=N/Nc1ccc(Cl)nn1 -101%, Cc1cnc(NC(=O)c2ccc(Cl)nc2)s1 -97.1%, Brc1ccccc1C1N=C(c2ccccc2)NO1 (stereo not drawn) -157%, CSCCC(NC(=O)c1ccco1)C(=O)Nc1cc(C)ccn1 (stereo not drawn) -130%, Cc1ccc(NC(=S)NC2CCCC2)cc1 -65.1%, Nc1nnc(SCC(=O)Nc2ccc3nc(SCC(=O)Nc4ccccc4)sc3c2)s1 -107%, S=C(NCCc1ccccc1)N1CCCCC1 -106%, COC(=O)c1c(C)[nH]c(C(=O)/C=C/c2ccc(Cl)cc2)c1C -131%, CN(C)c1ccnc2sc(C(=O)c3ccccc3)c(N)c12 -138%, CC(=O)c1ccc(NC(=O)c2sc3nc4n(c(=O)c3c2C)CCCCC4)cc1 -89.5%, C/C(=N\Nc1nc2ccccc2[nH]1)c1cccs1 -116%, O=C(/C=C/c1ccco1)Nc1cccc(-c2nc3ccccc3[nH]2)c1 -143%, Cc1ccc2nc(N3CCN(C(=O)c4ccco4)CC3)sc2c1 -216%, Cc1ccsc1C(=O)N/N=C/c1ccc([N+](=O)[O-])cc1 -154%, CSc1ccc(/C=N/NC(=O)c2cccc(Cl)c2)cc1 -142%, COc1cc(NC(=O)Nc2ccc(C)cc2)cc([N+](=O)[O-])c1 -141%, O=C(COC(=O)c1cccc(Br)c1)Nc1cccc2c1C(=O)c1ccccc1C2=O -79%, Cn1c(=NC(=O)c2cnccn2)sc2ccccc21 -97.9%, O=C(Nc1cccc(O)c1)c1ccc(C(=O)c2ccccc2)o1 -120%, Cc1cc(O)c(NC(=O)c2ccc(C)c([N+](=O)[O-])c2)cc1C -110%, c1ccc(-c2cc(-c3ccccc3)[nH]n2)cc1 -106%, O=C(Nc1ccccc1)c1ccc2nsnc2c1 -119%, COC(=O)c1c(NC(=O)c2ccc(S(=O)(=O)N3CCOCC3)cc2)sc2c1CCN(C(C)C)C2 -85.3%, O=C(CSc1ccccn1)Nc1nc2c(ccc3ccccc32)s1 -63.2%, Cc1cccc(C(=O)Nc2ccc3c(c2)C(=O)N(CC(C)C)C3=O)c1 -149%, COc1cc(/C=C2/C(=O)ON=C2C)ccc1OCc1ccccc1F -183%, COc1ccc2nc(Nc3nc4ccc(NC(C)=O)cc4s3)sc2c1 -95.5%, Cc1nn(C)cc1CNC(=O)Nc1ccc(Cl)cc1 -69.4%, Cc1c(NC(=O)c2coc(=O)c(Br)c2)c(=O)n(-c2ccccc2)n1C -75.7%, Cc1ccc(NC(=O)NC(=O)c2ccccc2)cc1F -128%, COc1ccc(OCc2cc(C(=O)N3CCCC3)no2)c2ccccc12 -148%, Cc1cccc(NC(=O)Nc2ccc3c(c2)OCO3)n1 -251%, COC(=O)c1ccc(NCC(=O)c2ccccc2)cc1 -123%, Cc1cccc(N(CC(=O)Nc2ccc(-c3nc4ccc(C)cc4s3)cc2)S(C)(=O)=O)c1 -159%, O=C(CNC(=O)c1ccc(F)cc1)c1ccccc1 -128%, Clc1ccc(-c2nnc(SCc3nc4ccccc4s3)o2)cc1 -162%, Nc1ccc(-c2nnc(-c3ccc(-c4ccccc4)cc3)o2)cc1 -217%, N/C(=N\OC(=O)CC1CCCCC1)c1ccccc1 -116%, O=C(NNC(=O)c1ccc(Cl)cc1Cl)c1cccs1 -115%, CC(C)c1cc(C(=O)N/N=C/C(Br)=C/c2ccccc2)n[nH]1 -105%, CCc1noc(C)c1C(=O)Nc1nc2ccc(OC)cc2s1 -85%, Cn1sc(NC(=O)c2ccccc2)nc1=O -72.7%

Activity score, inactive:
COc1ccccc1N1CCN(C(=O)c2cc(=O)c3cc(C)cc(C)c3o2)CC1 78.3%, CCCCCn1c(=O)c(C(=O)OCC)c(Cl)c2ccccc21 92.6%, CCN(CC)CCOc1ccc2c(c1)C(=NNC(=O)c1ccccn1)c1cc(OCCN(CC)CC)ccc1-2 109%, O=C(NC(Nc1nc2ccc([N+](=O)[O-])cc2s1)(C(F)(F)F)C(F)(F)F)c1ccccc1 94.1%, CCCCCc1ccc(-c2ccc(OCC)cc2)nc1 79.7%, O=C1CCCc2c1[nH]c1ccc(Br)cc21 89%, COc1ccc(Nc2cc(C)nc(-n3nc(C)cc3C)n2)cc1 92.8%, COc1cccc(/C=N/Nc2cc(C)nc(-c3ccccc3O)n2)c1O 82.8%, CCOC(=O)N/N=C/c1cn(Cc2ccccc2Cl)c2ccccc12 42.5%, CCOC(=O)CSC1=C(C#N)C(c2sccc2C)CC(=O)N1 (stereo not drawn) 75%, O=c1cc(-c2ccccc2)[nH]c2cc(F)ccc12 93.3%, Cc1ccsc1C(=O)OCC(=O)c1cc(C)n(CC2CCCO2)c1C (stereo not drawn) 79.6%
